The text below walks through data of the supplement of paper PMC13094657.

± gives the standard deviation of the averaged measurements.
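Throughout, for cell viability relative to vehicle unstimulated control: viability of the cells left after supernatant collection, read with Deep Blue dye added for 4 h, as absorbance at 570 nm minus 600 nm.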

The test system of the first test is MDA-MB-231. Kind of test: cell viability relative to vehicle unstimulated control (fraction); higher = more viable cells. As to conditions: pre-treatment time: 18 h then 24 h IFNg/TNF.
As for `CC1(C)CC[C@]2(C(=O)O)CC[C@]3(C)C(=CC[C@@H]4[C@@]5(C)CC[C@H](O)[C@@](C)(CO)[C@@H]5CC[C@]43C)[C@@H]2C1` [Hederagenin] (compound dose: 10 uM), the cell viability was 1.06 ± 0.2.

In the case of `C[C@@H]1O[C@@H](O[C@H]2[C@H](OC(=O)[C@]34CCC(C)(C)C[C@H]3C3=CC[C@@H]5[C@@]6(C)C[C@H](O)[C@H](O[C@@H]7O[C@H](CO)[C@@H](O)[C@H](O)[C@H]7O)[C@](C)(CO)[C@@H]6CC[C@@]5(C)[C@]3(C)CC4)O[C@H](CO)[C@@H](O[C@@H]3OC[C@@H](O)[C@H](O)[C@H]3O)[C@@H]2O[C@@H]2OC[C@](O)(CO)[C@H]2O)[C@H](O)[C@H](O)[C@H]1O` [Polygalasaponin V] (compound dose: 10 uM), the cell viability was determined as 0.992 ± 0.027. Consider `CC(C)=CCCC(C)(OC1OC(CO)C(O)C(O)C1O)C1CCC2(C)C1C(O)CC1C3(C)CC(O)C(OC4OC(CO)C(O)C(O)C4OC4OC(CO)C(O)C(O)C4O)C(C)(C)C3CCC12C` (configuration not stated) [Gypenoside XLVI] (compound dose: 10 uM), for which the cell viability turned out to be 1.03 ± 0.27.

In the case of `CC(CCC(OC1OC(COC2OC(CO)C(O)C(O)C2O)C(O)C(O)C1OC1OC(CO)C(O)C(O)C1O)C(C)(C)O)C1CCC2(C)C3CC=C4C(CCC(OC5OC(COC6OC(CO)C(O)C(O)C6O)C(O)C(O)C5O)C4(C)C)C3(C)C(=O)CC12C` (configuration not stated) [11-oxo-mogroside V] (compound dose: 10 uM), the cell viability was 1.1 ± 0.12.

`C=C1[C@H](OC(=O)C(C)C)[C@@H](O)[C@@H](OC(C)=O)C(C)(C)/C=C/[C@H](C)[C@H](OC(C)=O)[C@@]2(O)C[C@@](C)(OC(C)=O)[C@H](OC(=O)c3ccccc3)[C@@H]2[C@H]1OC(C)=O` [Jatrophane 4] (compound dose: 10 uM): the cell viability was 1.1 ± 0.017. As to `C[C@H]1O[C@@H](O[C@H]2CC[C@@]3(C)[C@@H](CC[C@]4(C)[C@@H]3C=C[C@]35OC[C@@]6(CCC(C)(C)C[C@H]63)[C@@H](O)C[C@]54C)[C@]2(C)CO)[C@H](O)[C@@H](O[C@@H]2O[C@H](CO)[C@@H](O)[C@H](O)[C@H]2O)[C@H]1O` [Saikosaponin A] (compound dose: 10 uM), the cell viability was 1.015 ± 0.0091.

As for `CC(=O)OC1COC(OC2CCC34CC35CCC3(C)C(C6(C)CCC(C(C)(C)O)O6)C(O)CC3(C)C5CC(OC3OC(CO)C(O)C(O)C3O)C4C2(C)C)C(OC(C)=O)C1O` (configuration not stated) [Isoastragaloside I] (compound dose: 10 uM), the cell viability worked out at 0.983 ± 0.0057. Still for that read-out and setting: the value for `Cc1ccc(C(C)C)cc2c(C)ccc1-2` [Guaiazulene] (compound dose: 10 uM) was 1.1 ± 0.013. Still for that read-out and setting: the value for `C=C(C)[C@@H]1CC=C(C)CC1` [(-)-Limonene] (compound dose: 10 uM) was 1.1 ± 0.035.

In a further test the test system is MDA-MB-231. Kind of test: kynurenine production, fold change vs DMSO IFNg/TNF control; higher = more kynurenine produced (less inhibition). As to conditions: pre-treatment time: 18 h then 24 h IFNg/TNF. In a few lines:
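After trichloroacetic acid and p-dimethylaminobenzaldehyde treatment, supernatants were read at 492 nm, with 0–100 μM standards. These came from MDA-MB-231 cells (7 × 10^4/well, 96-well plates) pre-treated 18 h with natural products in 0.1% DMSO and then exposed 24 h to IFNγ (1 U/ml) and TNF (6.25 ng/ml) at 37°C. Values for kynurenine production are fold changes over same-plate cytokine-stimulated vehicle wells, averaged over duplicate plates in the first screening round.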
`CC(=O)OC(CC(C)C1=C2C[C@H](O)C3[C@@]4(C)CCC(=O)C(C)(C)C4CC[C@]3(C)[C@@]2(C)CC1)C1OC1(C)C` (some centres not stated) [Alisol B 23-acetate] (compound dose: 10 uM): the kynurenine production amounted to 1.27 ± 0.24. In the case of `CC(C)=CCC[C@@](C)(O)[C@H]1CC[C@]2(C)[C@@H]1[C@H](O)C[C@@H]1[C@@]3(C)CC[C@H](O)C(C)(C)[C@@H]3CC[C@]12C` [(20R)-Protopanaxadiol] (compound dose: 10 uM), the kynurenine production is 0.793 ± 0.14. Same read-out and setting: the value for `COc1ccc2cc1Oc1ccc(cc1)C[C@H]1c3cc(c(OC)cc3CCN1C)Oc1c(OC)c(OC)cc3c1[C@H](C2)N(C)CC3` [Tetrandrine] (compound dose: 10 uM) was 1.11 ± 0.024; that for `CC1(C)CC[C@]2(C(=O)O)[C@H](O)C[C@]3(C)C(=CC[C@@H]4[C@@]5(C)CC[C@H](O)C(C)(C)[C@@H]5CC[C@]43C)[C@H]2C1` [Echinocystic acid] (compound dose: 10 uM) was 0.787 ± 0.065; that for `COC(=O)C1=CO[C@@H](O[C@@H]2O[C@H](CO)[C@@H](O)[C@H](O)[C@H]2O)[C@@H]2[C@@]3(C)O[C@H]3[C@@H](O)[C@]12O` [Sesamoside] (compound dose: 10 uM) was 0.928 ± 0.12.

On to `CC1C(=O)OC2C(O)C34C5CC(C(C)(C)C)C36C(OC(=O)C6O)OC4(C(=O)O5)C12O` (configuration not stated) [Ginkgolide B] (compound dose: 10 uM), for which the kynurenine production came to 1.18 ± 0.033. Still for that read-out and setting: for `CC12CCC(CC1=O)C2(C)C` (configuration not stated) [Camphor] (compound dose: 10 uM) the value was 0.832 ± 0.21; for `C=CC(=C)CCC=C(C)C` [Myrcene] (compound dose: 10 uM), 0.867 ± 0.1; for `CC(C)=CC/C=C(/C)[C@H]1CC[C@@]2(C)[C@@H]1[C@@H](O)CC1[C@@]3(C)CCC(O[C@@H]4O[C@H](CO)[C@@H](O)[C@H](O)[C@H]4O)C(C)(C)C3CC[C@]12C` (some centres not stated) [Ginsenoside Rh3] (compound dose: 10 uM), 0.858 ± 0.029.

As for `C=C(C)C1CC=C(C)CC1` (stereo not drawn) [(s)-(-)-limonene] (compound dose: 10 uM), the kynurenine production is 0.84 ± 0.099. The same measure, in the same setting: for `C=C(C)C1CC=C(C)[C@@H](O)C1` (single isomer, unassigned; (-)) [(-)-carveol (mixed)] (compound dose: 10 uM) the value was 1.02 ± 0.019; for `CC(C)=CCC/C(C)=C/CC/C(C)=C/CO` [Farnesol] (compound dose: 10 uM), 0.939 ± 0.2. Same read-out and setting: the value for `CC1(C)CC[C@]2(C(=O)O)CCC3=C([C@@H](CCl)C[C@@H]4[C@@]5(C)C[C@H](O)[C@H](O)[C@@](C)(C(=O)O)[C@@H]5CC[C@@]34C)[C@@H]2C1` [Tenuigenin] (compound dose: 10 uM) was 0.952 ± 0.2; that for `CC(C)(O)CCC(=O)[C@](C)(O)C1[C@H](O)C[C@@]2(C)[C@@H]3CC=C4[C@@H](C[C@H](O)[C@@H](O)C4(C)C)[C@]3(C)C(=O)C[C@]12C` (some centres not stated) [Cucurbitacin IIb] (compound dose: 10 uM) was 0.826 ± 0.27. The same measure, in the same setting: for `O=C1C[C@@H](c2ccc(O)cc2)Oc2cc(O)cc(O)c21` [Naringenin] (compound dose: 10 uM) the value was 0.772 ± 0.011; for `C[C@@H]1O[C@@H](O[C@H]2[C@H](OC(=O)[C@]34CCC(C)(C)C[C@H]3C3=CC[C@@H]5[C@@]6(C)C[C@H](O)[C@H](O[C@@H]7O[C@H](CO)[C@@H](O)[C@H](O)[C@H]7O)C(CO)(CO)[C@@H]6CC[C@@]5(C)[C@]3(C)C[C@H]4O)OC[C@H](O)[C@@H]2O)[C@H](O)[C@H](O)[C@H]1O[C@@H]1OC[C@@H](O)[C@H](O[C@@H]2OC[C@](O)(CO)[C@H]2O)[C@H]1O` [Platycodin D] (compound dose: 10 uM), 0.354 ± 0.065. For `O=C(/C=C/c1ccc(O)c(O)c1)O[C@H]1[C@H](O[C@@H]2O[C@H](CO)[C@@H](O)[C@H](O)[C@H]2O)[C@@H](O)[C@H](OCCc2ccc(O)c(O)c2)O[C@@H]1CO` [Plantamajoside] (compound dose: 10 uM), the kynurenine production came out at 0.678 ± 0.24. Still for that read-out and setting: for `C=C1C(=O)[C@]23[C@H](O)[C@H]1CC[C@H]2[C@@]12CO[C@]3(O)[C@@H](O)[C@@H]1C(C)(C)CC[C@@H]2O` [Oridonin] (compound dose: 10 uM) the value was 0.73 ± 0.054; for `CC(C)C12CCC(C)(CC1)O2` [1,4-Cineole] (compound dose: 10 uM), 0.863 ± 0.11; for `CC(C)=CCCC(C)CCO` (configuration not stated) [Citronellol] (compound dose: 10 uM), 0.845 ± 0.25. Same read-out and setting: for `C=C1C[C@@]23CC[C@H]4[C@@](C)(CCC[C@@]4(C)C(=O)O[C@@H]4O[C@H](CO)[C@@H](O)[C@H](O)[C@H]4O[C@@H]4O[C@H](CO)[C@@H](O)[C@H](O)[C@H]4O)[C@@H]2CC[C@]1(O[C@@H]1O[C@H](CO)[C@@H](O)[C@H](O[C@@H]2O[C@H](CO)[C@@H](O)[C@H](O)[C@H]2O)[C@H]1O[C@@H]1O[C@H](CO)[C@@H](O)[C@H](O)[C@H]1O)C3` [Rebaudioside D] (compound dose: 10 uM) the value was 0.9927 ± 0.0066. As to `COc1cc2ccc(=O)oc2cc1O[C@@H]1O[C@H](CO)[C@@H](O)[C@H](O)[C@H]1O` [Scopolin] (compound dose: 10 uM), the kynurenine production worked out at 1.22 ± 0.16. The same measure, in the same setting: for `C=C(C)[C@@H]1CC[C@]2(C)CC[C@]3(C)[C@H](CC[C@@H]4[C@@]5(C)CCC(=O)C(C)(C)[C@@H]5CC[C@]43C)[C@@H]12` [Lupenone] (compound dose: 10 uM) the value was 0.898 ± 0.16; for `C[C@H]1O[C@@H](O[C@H]2[C@@H](O)C[C@H](O[C@H]3[C@@H](O)C[C@H](O[C@H]4CC[C@@]5(C)[C@H](CC[C@@H]6[C@@H]5CC[C@]5(C)[C@@H](C7=CC(=O)OC7)CC[C@]65O)C4)O[C@@H]3C)O[C@@H]2C)C[C@H](O)[C@@H]1O` [Digitoxin] (compound dose: 10 uM), 0.967 ± 0.023; for `CC1(C)CCCC2(C)C1CCC1(C)OCCC12` (configuration not stated) [Ambroxide] (compound dose: 10 uM), 0.891 ± 0.13. `COC(=O)C1=CO[C@@H](O[C@@H]2O[C@H](CO)[C@@H](O)[C@H](O)[C@H]2O)[C@@H]2[C@@H](C)[C@@H](O)C[C@H]12` [Loganin] (compound dose: 10 uM): the kynurenine production was determined as 1.02 ± 0.18.

With `CCCCC/C=C\C=C\C(=O)O[C@H]1C(C)=C[C@]23C(=O)[C@@H](C=C(CO)[C@@H](O)[C@]12O)[C@H]1[C@@H](C[C@H]3C)C1(C)C` [3-O-(2'E,4'ZDecadienoyl) ingenol] (compound dose: 10 uM), the kynurenine production came out at 1.022 ± 0.0084. The same measure, in the same setting: for `CC(C)=CCC[C@](C)(O[C@@H]1O[C@H](CO[C@@H]2O[C@@H](CO)[C@H](O)[C@H]2O)[C@@H](O)[C@H](O)[C@H]1O)[C@H]1CC[C@]2(C)[C@@H]1[C@H](O)C[C@@H]1[C@@]3(C)CC[C@H](O[C@@H]4O[C@H](CO)[C@@H](O)[C@H](O)[C@H]4O[C@@H]4O[C@H](CO)[C@@H](O)[C@H](O)[C@H]4O)C(C)(C)[C@@H]3CC[C@]12C` [Ginsenoside Rc] (compound dose: 10 uM) the value was 0.744 ± 0.044.
